Screening results (PubChem)
Rows were chosen to be rich in hits. Some 10% of all compounds tested hit in one or more screens of this group.
Luc counter: counter-screen: inhibitors of Kinase-Glo firefly luciferase; Potency, µM (series often up to 38.3 µM), for inactives: at the top dose activity change, negative = inhibition, hits mostly inhibitors; Kinase-Glo luciferase, ATP luminescence, 8 min; Q27757; actives 0.28% (n = 200,000); active means well fitted inhibition curve with a large enough effect; inconclusive means small, poorly fitted or top-dose-only effect; further: potency means the concentration at half of the fitted maximal effect; nearly all actives have a fitted effect of over 60% in size
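Light output from Kinase-Glo luciferase with luciferin and 10 uM ATP in 50 mM imidazole pH 7.2, KCl, MgCl2, Tween 20, BSA; compound pin-delivered, 8-min ambient incubation, then luminescence read.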
Lamin A splicing: modulators of lamin A splicing | HeLa LMNA splicing GFP/RFP minigene ratio, 48 h | Potency, µM (top dose mostly 46.1 µM), inactives show at the highest dose ratio change, negative = inhibition, hits mostly inhibitors | actives 0.01% (n = 200,000) | AID 1487; active means well fitted inhibition curve with a large enough effect in the signal ratio, with a control signal flat, not every such curve was filed as active; inconclusive means small, poorly fitted or top-dose-only effect, or effect the other way, or a change in a side signal; the % refers to the signal ratio; further: potency means the concentration at half of the fitted maximal effect
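S3 HeLa cells stably expressing lamin A-EGFP splicing minigene plus DsRed2, 600 cells/well, 48 h compound exposure at 37C. Laser-scanning cytometry; analysed as GFP (500-530 nm)/RFP (575-640 nm) total intensity ratio; 0.5% DMSO vehicle.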
ALDH1A1 block: blocks purified human ALDH1A1 activity; P00352; Purified ALDH1A1, NADH fluorescence, propionaldehyde substrate; Potency, µM (titrated, usually from 75.3 µM), inactives show top-dose activity, negative = inhibition, actives largely listed as inhibitors; actives 7.3% (n = 220,000); AID 1030;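 further: potency means the concentration at half of the fitted maximal effect; plate controls were no enzyme wells and a reference inhibitor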
PNC inhibitor: blocks assembly of the perinucleolar compartment. actives 3.1% (n = 140,000). AID 2417. PC3M PTB-GFP, PNC prevalence imaging, 16 h; hits give low values. activity change (PNC), negative = inhibition, % at 10 µM;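 active means readout at or below -70, meaning at least 70% loss of cells showing the perinucleolar compartment, a nuclear body marking cancer cells; inconclusive means readout between -30 and a set limit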;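 further: plate controls were DMSO wells for no effect and camptothecin positive control wells for full effect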
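Compounds are pinned in duplicate onto adhered PC3M cells stably expressing GFP-tagged PTB and incubated 16 h at 37 C. Cells are then fixed, nuclei stained with Hoechst, and PNC-positive cells counted.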
IMPase inh: cell-permeable inhibitors of inositol monophosphatase (IMPase); 120,000 tested, under 10 active; inhibition (IP1 accumulation), % at 46.1 µM; AID 901; CHO-M1 cells, IP1 accumulation, HTRF TR-FRET ratio; active means well fitted curve in the direction sought with a large enough effect in the signal ratio, not every such curve was filed as active; inconclusive means small, poorly fitted or top-dose-only effect, or a change in a side signal; inactive means no such curve, though single readings can be large or run the other way; the % refers to the signal ratio;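 further: cells stimulated with carbachol in lithium chloride buffer; plate controls were DMSO basal wells for no effect and reference inhibitor wells for full effect; higher means more IMPase inhibition seen as more IP1 and lower FRET ratio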
Target sequence (P97697 whole entry, looked up): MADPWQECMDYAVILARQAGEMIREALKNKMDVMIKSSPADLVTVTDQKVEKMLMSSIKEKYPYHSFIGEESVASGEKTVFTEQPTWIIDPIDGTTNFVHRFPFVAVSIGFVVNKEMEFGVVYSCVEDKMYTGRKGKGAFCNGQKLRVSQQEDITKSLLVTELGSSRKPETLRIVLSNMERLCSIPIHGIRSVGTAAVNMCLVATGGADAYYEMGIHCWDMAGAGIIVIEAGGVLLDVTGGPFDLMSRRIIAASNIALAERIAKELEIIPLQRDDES
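Carbachol-driven Gq signalling in CHO-M1 cells (2000/well) generates IP1. Compounds that block IMPase raise IP1 and so reduce the FRET signal from Eu-anti-IP1 and d2-IP1 after a 10 min room-temperature lysis.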
HPGD inh: blocks human HPGD enzyme activity; P15428; Potency, µM, for the others: at the highest dose activity change, negative = inhibition, usual class: inhibitors; purified HPGD, NADH fluorescence kinetic, PGE2 substrate; actives 4.3% (n = 150,000); further: potency means the concentration at half of the fitted maximal effect
Target sequence (P15428 whole entry, looked up): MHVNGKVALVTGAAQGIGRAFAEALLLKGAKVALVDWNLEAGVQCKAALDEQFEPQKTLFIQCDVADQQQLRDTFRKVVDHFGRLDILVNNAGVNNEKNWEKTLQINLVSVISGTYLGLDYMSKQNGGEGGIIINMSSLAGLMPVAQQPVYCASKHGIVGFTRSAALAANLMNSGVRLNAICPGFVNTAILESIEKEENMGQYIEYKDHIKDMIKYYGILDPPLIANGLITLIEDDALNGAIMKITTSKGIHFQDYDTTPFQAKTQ
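NADH formation kinetics: reaction with 30 uM PGE2 and 1 mM NAD+ (final), 20 nM enzyme, Tris-HCl pH 8 with Tween 20, after 15 min compound preincubation at room temperature. Fluorescence change, last versus first of five reads.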
The depositor's hits bear a star; u = inconclusive; x = no result given; [ ] = remark or other dose. Unless noted, the call rests on the fitted dose curve; in most records, active means well fitted inhibition curve with a large enough effect (not every such curve was filed as active); inconclusive means small, poorly fitted or top-dose-only effect, or another doubt; inactive means no such curve, though single readings can be large or run the other way. Unless noted, on the % scale 0 is the no-effect control and ±100 the full control effect.

SMILES | Luc counter | Lamin A splicing | ALDH1A1 block | PNC inhibitor | IMPase inh | HPGD inh
CCOc1ccc(NCc2nnc(SCc3ccccc3Cl)n2-c2ccccc2)cc1 | 1% | -5% | 13µM* | -17 | 12 | -15%
Cc1ccc(CNC(=O)C2CCC(CNc3c(N4CCOCC4)c(=O)c3=O)CC2)cc1 (centres undefined) | -2% | 4% | 2% | -22 | 1 | u
COCCn1c(=O)c(-c2ccc(Cl)cc2)nc2cnc(N3CCOCC3)nc21 | x | 14% | u | x | x | x
O=C(c1ccco1)N1CCC2(CCCN(c3ncccn3)C2)CC1 | -3% | x | u | x | x | -14%
CCOc1ccc(C(=O)NCC(c2ccc(Cl)cc2)N2CCCCC2)cc1 (centres undefined) | x | -17%[46 µM] | x | x | x | x
O=C(Nc1ccc(-c2nnc3n2CCCCC3)cc1)c1cc2ccccc2o1 | -4% | -8% | -1% | -7 | x | 2.2µM*
On1c2c(c3c4nonc4ccc31)CCCC2 | 0% | -3% | 32µM* | u | -2 | 16µM*
CC(C)CC(=O)NC(=S)Nc1ccccc1C(F)(F)F | 3% | -15% | 18µM* | 8 | x | u
CCCCOC(=O)c1ccc(O)cc1 | 13% | u | 16% | 15 | 7[20.6 µM] | -17%
CCn1cc(C(=O)OCC(=O)Nc2ccc(C(C)C)cc2)c(=O)c2ccc(C)nc21 | 3% | -11%[46 µM] | 14µM* | x | x | x
CCC(C)NC(=O)c1cc(-c2ccc(OC)cc2)on1 (centres undefined) | -6% | 1% | -11% | -3 | -4 | -15%
COC(=O)c1ccc2c(=O)n(-c3ccccc3)c(SCN3C(=O)c4ccccc4C3=O)nc2c1 | -4% | u | 13µM* | u | x | -11%
COc1ccc(/C=N/NC(=S)Nc2cccc(C(=O)O)c2)cc1OC | -1% | -7% | -1% | -8 | -2 | -29%
Cc1cc(SCC(=O)N2CCCC2)nc2ccccc12 | 12% | u | -27% | -15 | -7 | 13µM*
CCOC(=O)c1cc2c(=O)n3ccccc3nc2n(C(C)C)c1=NC(=O)c1ccco1 | 0% | x | u | x | x | x
O=C1N2CCSC2=NC1(Nc1ccccn1)C(F)(F)F (centres undefined) | -1% | u | 0% | -12 | 1 | -6%
O=C(Nc1cccn2ncnc12)C(F)(F)F | -2% | 13%[46 µM] | 1% | x | x | x
CCC(=O)c1ccc(OCC(O)CN2CCCCC2)cc1 (centres undefined) | 0% | -6% | 20% | 31 | 4 | -8%
C=CCn1c(SCC(=O)NC2CCCC2)nc2scc(-c3ccco3)c2c1=O | 18% | 15% | 7.9µM* | 40 | 6 | u
C=CCn1c(CCNC(=O)c2cccs2)nnc1SCC(=O)Nc1cccc(Cl)c1C | 9% | 9% | 10µM* | u | 8 | -20%
O=C(NN=C1CCC(c2ccccc2)CC1)c1cc2c(s1)CCCC2 (centres undefined) | 5% | -5% | 7.9µM* | -6 | 23 | -10%
C/C(=C\c1ccccc1)CN1CCC(C(=O)N2CCCCC2)CC1 | 11% | 4% | u | -16 | x | 14µM*
Cc1cc(C)c2c(N)c(S(=O)(=O)Cc3ccccc3)sc2n1 | 2% | 3% | -14% | 3 | 0 | 22µM*
COc1cccc(-n2cc(C(=O)Nc3cc(C)c(Cl)cc3OC)c3ccccc3c2=O)c1 | x | -1%[46 µM] | x | x | x | x
COc1ccccc1C(=O)NC(=S)NNC(=O)c1sc2ccccc2c1Cl | 2% | -6% | -5% | u | -19 | 32µM*
SMILES | Luc counter | Lamin A splicing | ALDH1A1 block | PNC inhibitor | IMPase inh | HPGD inh
CN(C)c1ncc2nc(-c3cc(F)cc(F)c3)c(=O)n(Cc3cccs3)c2n1 | -5% | x | u | x | x | u
CCCn1c(C)cc(C(=O)COc2ccc(C)nc2[N+](=O)[O-])c1C | x | -10% | u | 12 | -4 | x
Cn1ncc2c(Nc3ccc(-c4ccccc4)cc3)ncnc21 | 0% | u | u | -82* | 11 | u
O=C(CN(c1ccc(Cl)cc1)S(=O)(=O)c1ccc(Cl)c([N+](=O)[O-])c1)NCCc1ccc(F)cc1 | 0% | u | 11% | -1 | x | -5%
Cc1cc(S(=O)(=O)Nc2ccccc2C(=O)O)ccc1F | -2% | x | u | x | x | -21%
Cn1c(=O)[nH]c(=O)c2c1nc(SCC(O)CO)n2Cc1ccccc1Cl (centres undefined) | -5% | -3% | 14µM* | 1 | -6 | -22%
COCCn1c(SCC(=O)NC2CCCC2)nc2cccnc21 | -1% | x | 3% | x | x | x
CC(C)=CCNc1ncnc2c1c(C#N)cn2[C@H]1O[C@@H](CO)[C@@H](O)[C@@H]1O | -3%[7.66 µM] | x | -8%[13.5 µM] | x | x | -5%
N#CC1=C(N)SC(N)=C(C#N)C1CCC1CCCCC1 | 1% | u | 14µM* | -28 | -8 | 16µM*
COC(=O)C1=C(C(=O)OC)[C@@H]2N(C)c3ccccc3[C@@]23C[C@@H](C(=O)OC)N(S(=O)(=O)c2c(C)noc2C)C3=N1 | -6%[7.66 µM] | -8%[9.22 µM] | 7%[13.5 µM] | x | x | -6%
C[N+]1(C)CCC(=C2c3ccccc3CC(=O)c3sccc32)CC1 | -8% | 13% | 7.1µM* | -9 | 22 | u
Cn1cc(CN2CCc3c([nH]c4ccccc34)C2C(C)(C)C)cn1 (centres undefined) | x | x | -3% | x | x | x
Cc1ccc(-c2cc(C(=O)N/N=C/C=C/c3ccccc3)n[nH]2)s1 | 0% | u | u | -11 | x | 32µM*
COc1ccc(N2CCN(C(=O)c3cccn4c(=O)c5ccc(Cl)cc5nc34)CC2)cc1 | x | 8%[46 µM] | x | x | x | x
Cc1noc(C)c1-c1nccc(N(C)C)n1 | x | -14% | -5% | x | x | x
CCC(=O)N(CCC(c1ccc(C)cc1)c1ccco1)Cc1ccco1 (centres undefined) | x | x | 22µM* | x | x | x
COc1ccc(NC(=O)c2cc([N+](=O)[O-])ccc2O)cc1 | 7.9µM* | -8%[46 µM] | 4% | x | x | x
COc1ccc(CNC(=S)N/N=C/c2ccc(OC)c(OC)c2)cc1 | -6% | u | u | 40 | 1 | 22µM*
CSc1ccccc1NC(=O)COc1ccccc1Cl | -5% | 11% | -12% | 60 | 2 | 25µM*
CC(C)(C)C(=O)OCc1cc(=O)n2nc(C3CCCCC3)sc2n1 | x | -7%[46 µM] | x | x | x | x
O=C(c1ccco1)N1CCN(C(=O)c2cc3sccc3n2Cc2ccccc2)CC1 | 0% | u | u | 16 | 4 | -8%
Cc1ccc(/C=N/NC(=O)Cc2cccs2)o1 | 0% | -12% | 13µM* | -22 | x | -21%
COc1cccc(Cn2c(=O)cnc3cnc(N(C)C)nc32)c1 | x | -9% | u | x | x | x
O=S(=O)(c1ccccc1)N1CCC2(CC1)CN(c1ccccn1)C2 | -4% | x | u | x | x | -17%
CCN(Cc1ccccc1)S(=O)(=O)c1ccc(F)c(C(=O)Nc2cc(C(F)(F)F)ccc2Cl)c1 | x | -16%[46 µM] | x | x | x | x
CCCCS(=O)(=O)/C=C\C=C/S(=O)(=O)CCCC | 12% | u | 4µM* | u | 9 | 25µM*
